We go through 40 compounds from PubChem BioAssay AID602288 (National Center for Advancing Translational Sciences (NCATS), 2012).

Inconclusive results are not listed. Active and inactive are the calls of the source. Calls come from the whole dose curve; as a rule, active = well fitted cell-killing curve with a large enough effect (not every such curve was filed as active); inconclusive = small, poorly fitted or top-dose-only effect, or another doubt; inactive = no such curve, though single readings can be large or run the other way.

This assay can be described thus: qHTS Assay for Agonists of the Relaxin Receptor RXFP1: Cytotoxicity SAR. To be noted: HEK293-RXFP1 viability, ATPLite luminescence, 72 h; series mostly up to 78.1 µM. An excerpt: The relaxin hormone is involved in the variety of biological functions in normal tissues and diseases. The role of relaxin is well-established in female reproduction and parturition, mammary gland and endometrial development, maintenance of myometrial quiescence during pregnancy. Relaxin signaling through its G protein-coupled receptor (GPCR) RXFP1 results in ECM remodeling through regulation of collagen deposition, cell invasiveness, proliferation and overall tissue homeostasis. […] Recombinant human relaxin (rhRlx) is currently being tested in clinical trials as a protective agent in congestive heart failure, in treating severe preeclampsia, and as an anti-fibrotic agent in systemic sclerosis. In the primary screen, upon relaxin binding RXFP1 activation leads to the activation of adenylate cyclase (AC) via Gs. cAMP will activate PKA, which phosphorylates many signaling proteins. Thus, detection of cAMP increase is an easy and reliable indication of relaxin receptor activation. To screen for agonists of the relaxin receptor, a HEK293T cell line stably transfected with RXFP1 was used. RXFP1 activation was assayed by changes in cAMP levels as detected with a time-resolved fluorescence energy transfer (TR-FRET) cAMP detection kit. We conducted this followup assay to measure the effect of the lead candidates on cell health by measuring ATP levels (ATPLite). NIH Chemical Genomics Center [NCGC] NIH Molecular Libraries Probe Production Centers Network [MLPCN] MLPCN Grant: R03 MH085705-01A1 Assay Submitter (PI): Alexander Agoulnik
In this assay, the luciferase enzyme catalyzes the conversion of the added substrate D-luciferin to oxyluciferin and light with ATP. Thus, the emitted light is proportional to the ATP concentration. To evaluate the cytotoxic properties of the compounds, HEK293-RXFP1 cells were incubated with compounds for 72 h in growth media (DMEM 10% FBS, 1x Pen/Strep, 0.5 mg/mL G418) in 384-well format. After compound incubation, the levels of ATP in each well were measured with the addition of the ATPLite assay reagent.
(In general: qHTS replaces the single test concentration by a dilution series.)
With `CCOc1ccccc1C(=O)Nc1ccncc1C(=O)Nc1cccc(S(=O)(=O)C(F)(F)F)c1`, the Potency is 2.36 µM (active).

On to `COc1ccccc1C(=O)Nc1cccc(C(=O)Nc2cccc(C(F)(F)F)c2)c1`, for which the Potency is 18.8 µM (active).

As to `O=C(Nc1ccccc1C(=O)Nc1cccc(C(F)(F)F)c1)c1cccnc1`, the Potency result was “inactive”.

For the compound `O=C(Nc1cccc(C(F)(F)F)c1)c1ccccc1NC(=O)C1CCCCCC1`, the Potency was 5.93 µM (active).

As for `O=C(Nc1ccc(C(F)(F)F)cc1)c1ccccc1NC(=O)C1CCCCC1`, the Potency is 11.8 µM (active).

In the case of `O=C(Nc1cccc(SC(F)(F)F)c1)c1ccccc1NC(=O)C1CCCCC1`, the Potency entry was “inactive”.

On to `COc1ccc(C(=O)Nc2ccccc2C(=O)Nc2cccc(C(F)(F)F)c2)cc1`, for which the Potency result is “inactive”.

Consider `COc1ccccc1C(=O)Nc1ccccc1C(=O)N(C)c1cccc(C(F)(F)F)c1`, for which the Potency is 29.7 µM (active).

`O=C(NCc1ccco1)c1ccccc1NC(=O)c1ccccc1NC(=O)C1CCCCC1`: the Potency result was “inactive”.

As for `O=C(NCc1cccc(C(F)(F)F)c1)c1ccccc1NC(=O)C1CCCCC1`, the Potency was 11.8 µM (active).

Turning to `CSc1cccc(NC(=O)c2ccccc2NC(=O)C2CCCCC2)c1`, the Potency result was “inactive”.

For the compound `Cc1cccc(NC(=O)c2ccccc2NC(=O)C2CCCCC2)c1`, the Potency was 23.6 µM (active).

As to `CC(C)Oc1ccccc1C(=O)Nc1ccccc1C(=O)Nc1cccc(S(=O)(=O)C(F)(F)F)c1`, the Potency was 9.4 µM (active).

In the case of `O=C(Nc1cccc(C(F)(F)F)c1)c1ccccc1NC(=O)C1CCCC1`, the Potency entry is “inactive”.

`CCCCOc1ccccc1C(=O)Nc1ccccc1C(=O)Nc1cccc(S(=O)(=O)C(F)(F)F)c1`: the Potency result is “inactive”.

As to `O=C(Nc1cccc(Cl)c1)c1ccccc1NC(=O)C1CCCCC1`, the Potency is 29.7 µM (active).

As to `COc1ccccc1-c1ccccc1C(=O)Nc1cccc(C(F)(F)F)c1`, the Potency is 23.6 µM (active).

For the compound `COc1ccccc1CNc1ccccc1C(=O)Nc1cccc(C(F)(F)F)c1`, the Potency is 23.6 µM (active).

As for `O=C(Nc1cccc(C(F)(F)F)c1)c1ccccc1NC(=O)C1CC1`, the Potency result was “inactive”.

`O=C(Nc1cccc(Br)c1)c1ccccc1NC(=O)C1CCCCC1`: the Potency result is “inactive”.

For `COCCNc1ccccc1C(=O)Nc1cccc(C(F)(F)F)c1`, the Potency is 29.7 µM (active).

Consider `O=C(Nc1cccc(-c2ccccc2)c1)c1ccccc1NC(=O)C1CCCCC1`, for which the Potency is 14.9 µM (active).

As for `CCOc1ccccc1C(=O)Nc1ccccc1C(=O)Nc1cccc(C(F)(F)F)c1`, the Potency result is “inactive”.

For `CN(C)CCOc1ccccc1C(=O)Nc1ccccc1C(=O)Nc1cccc(C(F)(F)F)c1`, the Potency result was “inactive”.

As to `CC(C)Oc1ccccc1C(=O)Nc1ccccc1C(=O)Nc1cccc(C(F)(F)F)c1`, the Potency result is “inactive”.

As for `O=C(Nc1cccc(C(F)(F)F)c1)c1ccccc1NC(=O)c1ccccc1OC(F)(F)F`, the Potency result was “inactive”.

For the compound `COc1ccccc1Nc1ccccc1C(=O)Nc1cccc(C(F)(F)F)c1`, the Potency is 23.6 µM (active).

Regarding `O=C(Nc1cccc(S(=O)(=O)C(F)(F)F)c1)c1ccccc1NC(=O)C1CCCCC1`, the Potency was 14.9 µM (active).

In the case of `O=C(Nc1cccc(C(F)(F)F)c1)c1ccccc1NC(=O)C1CCCCC1`, the Potency was 18.8 µM (active).

In the case of `O=C(Nc1cccc(-c2cccc(C(F)(F)F)c2)c1)c1ccccc1NC(=O)C1CCCCC1`, the Potency was 23.6 µM (active).

Turning to `CCOc1ccccc1C(=O)Nc1ncccc1C(=O)Nc1cccc(S(=O)(=O)C(F)(F)F)c1`, the Potency was 18.8 µM (active).

In the case of `CCOc1ccccc1C(=O)NCCC(=O)Nc1cccc(S(=O)(=O)C(F)(F)F)c1`, the Potency result is “inactive”.

With `CCCOc1ccccc1C(=O)Nc1ccccc1C(=O)Nc1cccc(S(=O)(=O)C(F)(F)F)c1`, the Potency is 9.4 µM (active).

Regarding `O=C(Nc1cccc([N+](=O)[O-])c1)c1ccccc1NC(=O)C1CCCCC1`, the Potency result was “inactive”.

With `CCOc1ccccc1C(=O)Nc1ccccc1CNc1cccc(S(=O)(=O)C(F)(F)F)c1`, the Potency entry is “inactive”.

For the compound `CCOc1ccccc1C(=O)Nc1sccc1C(=O)Nc1cccc(S(=O)(=O)C(F)(F)F)c1`, the Potency was 7.47 µM (active).

As for `O=C(Cc1ccccc1)Nc1ccccc1C(=O)Nc1cccc(C(F)(F)F)c1`, the Potency is 47.1 µM (active).

As to `Cc1ccccc1C(=O)Nc1ccccc1C(=O)Nc1cccc(C(F)(F)F)c1`, the Potency entry is “inactive”.

For `CCOc1ccccc1S(=O)(=O)Nc1ccccc1C(=O)Nc1cccc(S(=O)(=O)C(F)(F)F)c1`, the Potency is 5.93 µM (active).

As for `COCCOc1ccccc1C(=O)Nc1ccccc1C(=O)Nc1cccc(C(F)(F)F)c1`, the Potency result is “inactive”.
